The text below walks through data of paper PMC5540273 (PLoS ONE, 2017).

Molecules are shown by their SMILES.

Some test systems named below: DDR2; DMPK; DYRK1A; DYRK1B; DYRK2; EGFR.
Common to all, as to details: concentration: 1 μM, replicates: in singlicate; n = 1
In another test the test system is T1, DLK.
T1 construct: gene MAP3K12

In the next test the test system is T2, DMPK2.
T2 construct: gene CDC42BPG

The test system of another test is T3, DRAK1.
T3 construct: gene STK17A

The subject of another test is T4, DRAK2.
T4 construct: gene STK17B
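Further: KINOMEscan kinase panel screen.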

With `CC(C)(C)c1ccc(-n2cnc3c(N)ncnc32)cc1` [SKF-97263], the “%Inh” value in the test with DDR2 amounted to 13%; in the test with DLK it was 0%; in the test on DMPK2, 0%; in the test on DMPK, 0%; in the test with DRAK1, 85%; with DRAK2, 5%. The “%Inh” value amounted to 15% in the test with DYRK1A, 21% in the test on DYRK1B, 3% in the test on DYRK2 and 38% with EGFR.
`Fc1cccc(COc2ccc(Nc3ncnc4nn5ccccc5c34)cc2Cl)c1` [GW689066]: the “%Inh” value in the test with DDR2 is 37%; with DLK it was 52%; in the test on DMPK2, 0%; in the test with DMPK it was 0%; in the test with DRAK1, 87%; with DRAK2 it was 0%. In addition, the results for the “%Inh” value with DYRK1A, with DYRK1B and in the test with DYRK2 were 8%, 0% and 0%, respectively.
In the case of `CC(C)(C)OC(=O)NC1CCCN(c2cc(-c3ccc4c(N)n[nH]c4c3)nc(N)n2)C1` (centres unmarked) [GSK2286096], the “%Inh” value stood at 0% with DDR2; 2% with DLK; 0% in the test with DMPK2; 0% in the test with DMPK; 96.3% with DRAK1; 0% in the test on DRAK2. Besides, the “%Inh” value in the test with DYRK1A is on record as 14%; in the test with DYRK1B, 100%; in the test on DYRK2 it was 80%; in the test on EGFR, 27%.
As for `Cc1cc(N2CCC(NS(=O)(=O)c3ccc(F)cc3)CC2)nc(Nc2cccc(C#N)c2)n1.O=C(O)C(F)(F)F` [GSK1653537], the “%Inh” value in the test on DDR2 came out at 7%; in the test with DLK, 47%; with DMPK2, 0%; in the test on DMPK, 0%; in the test on DRAK1, 3%; in the test on DRAK2, 0%. The “%Inh” value with DYRK1A came to 32%; with DYRK1B, 97.7%; with DYRK2 it was 5%; in the test with EGFR, 50%.
With `N#Cc1ccc(Oc2ccc(Nc3ncnc4cc[nH]c34)cc2Cl)cc1`, the “%Inh” value in the test on DDR2 is 0%; in the test with DLK, 0%; with DMPK2 it was 4%; in the test with DMPK, 0%; in the test with DRAK1, 32%; in the test on DRAK2, 1%. The “%Inh” value with DYRK1A is reported as 1%; with DYRK1B it was 15%; in the test with DYRK2, 0%; in the test on EGFR, 96.7%.
Consider `Cl.Cl.c1ccc(-c2cc3ccncc3cc2OC2CCNCC2)cc1` [GSK1122999], for which the “%Inh” value is 0% in the test on DDR2; 31% in the test on DLK; 18% in the test on DMPK2; 0% in the test with DMPK; 21% with DRAK1; 0% in the test on DRAK2. Moreover, the “%Inh” value in the test with DYRK1A is listed as 13%; in the test with DYRK1B, 15%; in the test with DYRK2, 21%; in the test with EGFR, 23%.
Take `CC(C)N1CCC(n2cnc(-c3ccc(F)cc3)c2-c2ccnc(N)n2)CC1` [SB-223132]: the “%Inh” value is listed as 38% in the test on DDR2; 0% with DLK; 11% with DMPK2; 0% in the test with DMPK; 7% in the test on DRAK1; 7% in the test on DRAK2. The “%Inh” value was 0% in the test on DYRK1A, 5% with DYRK1B, 0% with DYRK2 and 10% in the test on EGFR.
For `Cc1ccc(C)c(NC(=O)NCCNc2ccnc(Nc3ccc(F)cc3)n2)c1` [GSK1379878], the “%Inh” value is listed as 15% in the test on DDR2; 38% with DLK; 0% with DMPK2; 0% in the test on DMPK; 5% with DRAK1; 3% in the test with DRAK2. In addition, the “%Inh” value in the test on DYRK1A is 0%; in the test on DYRK1B, 1%; in the test on DYRK2, 3%; in the test with EGFR, 10%.
For `Oc1ccc2ncnc(Nc3ccc(OCc4ccccc4)cc3)c2c1` [GI262866], the “%Inh” value is reported as 7% with DDR2; 11% in the test on DLK; 0% in the test on DMPK2; 0% in the test with DMPK; 0% in the test with DRAK1; 0% in the test on DRAK2. Besides, the “%Inh” value in the test with DYRK1A amounted to 16%; with DYRK1B, 0%; with DYRK2 it was 18%; in the test with EGFR, 100%.
Turning to `Cl.Cn1ccc(-c2cccc(Nc3ccnc4cc(-c5nccs5)ccc34)c2)n1` [GW525701], the “%Inh” value is 33% in the test on DDR2; 37% in the test with DLK; 0% in the test on DMPK2; 0% with DMPK; 8% in the test with DRAK1; 10% with DRAK2. Moreover, the “%Inh” value with DYRK1A is recorded as 12%; with DYRK1B, 16%; in the test on DYRK2 it was 0%; in the test on EGFR, 11%.
In the case of `Cl.c1ccc(Cn2ccc3cc(Nc4ncnc5ccccc45)ccc32)cc1` [GW275568], the “%Inh” value came out at 16% with DDR2; 6% in the test on DLK; 5% with DMPK2; 0% in the test with DMPK; 0% with DRAK1; 0% with DRAK2. Besides, the “%Inh” value came out at 4% in the test on DYRK1A, 0% with DYRK1B, 9% in the test with DYRK2 and 100% with EGFR.
For the compound `O=C(c1ccc(-c2cc(-c3c[nH]nc3-c3ccccn3)ccn2)cc1)N1CCCC1` [GW792479], the “%Inh” value in the test with DDR2 was determined as 24%; in the test with DLK, 0%; in the test with DMPK2, 0%; with DMPK, 0%; in the test with DRAK1, 0%; in the test on DRAK2, 10%. In addition, the “%Inh” value with DYRK1A came out at 0%; in the test with DYRK1B, 0%; in the test on DYRK2, 0%; with EGFR, 27%.
For the compound `COc1ccc(NC(=O)c2ccc(-c3cc(-c4nnc(C)o4)ccc3C)cc2)cc1` [GW595885], the “%Inh” value is listed as 9% with DDR2; 18% in the test with DLK; 0% with DMPK2; 0% in the test with DMPK; 0% with DRAK1; 0% in the test on DRAK2. In addition, the “%Inh” value is 20% in the test on DYRK1A, 0% in the test on DYRK1B, 4% with DYRK2 and 14% with EGFR.
Consider `CS(=O)(=O)CCNCc1nc(-c2ccc3ncnc(Nc4ccc(OCc5cccc(F)c5)c(Cl)c4)c3c2)cs1.Cl` [GW583340], for which the “%Inh” value is reported as 20% in the test with DDR2; 2% in the test on DLK; 0% in the test with DMPK2; 0% in the test with DMPK; 7% in the test with DRAK1; 17% in the test with DRAK2. For the same compound, the “%Inh” value was 12% with DYRK1A, 20% in the test on DYRK1B, 16% in the test on DYRK2 and 99.9% with EGFR.
With `NC(=O)c1sc(-n2cnc3ccccc32)cc1OCc1ccccc1F` [GSK1024306], the “%Inh” value in the test on DDR2 came to 25%; with DLK, 38%; in the test on DMPK2, 0%; in the test with DMPK, 0%; in the test on DRAK1, 4%; in the test with DRAK2, 0%. For the same compound, the “%Inh” value in the test with DYRK1A is reported as 4%; with DYRK1B it was 0%; in the test with DYRK2, 17%; with EGFR, 84%.
